# KCNQ2 enhance = enhances the rat KCNQ2 potassium channel | O88943 | CHO-K1 KCNQ2, FluxOR thallium flux fluorescence; stronger effect = higher value | B-score at 10 µM | 310,000 compounds, 0.54% hits;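 active = fluorescence ratio B-score at least 3 SD of library B-scores, with initial fluorescence B-score within 3 of them, cut at about 5.3 in these data; same plate scores as AID 2156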;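 also: B-score of peak minus minimum over baseline fluorescence ratio after K+ and Tl+ stimulus; positive B-score means potentiation of KCNQ2 with more thallium influx and brighter signal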
# KCNQ2 inh = inhibitors of rat KCNQ2 potassium channel | 310,000 compounds, 1.1% hits | B-score at 10 µM | AID 2156 | O88943 | CHO-K1 KCNQ2, FluxOR thallium flux, 20 min; stronger effect = lower value;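 active = fluorescence ratio B-score at most minus 3 library SDs, with starting brightness B-score within 2 library SDs, cut at about -5.5 in these data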
# A number is an active result; 0 = inactive; - = not tested or not shown. A selection: hits, their analogues and other compounds. The true share with any hit is near 1.6%.
SMILES,KCNQ2 enhance,KCNQ2 inh
CC(C)(C)c1nc(SCC(=O)N2CCCC2)c2ccccc2n1,0,0
O=C(CN(C(=O)CNC(=O)c1cccs1)c1cccc(F)c1)NC1CCCC1,-,0
CCC(CC)COC(=O)C1=C(C)NC(=O)NC1c1ccccc1Br (configuration not stated),-,0
CC(C)(C)n1cc(S(=O)(=O)c2ccccc2)[nH]c1=O,0,0
O=C(COC(=O)c1ccc(Sc2ccccc2)c([N+](=O)[O-])c1)NC1CCCc2ccccc21 (configuration not stated),0,-6.9
O=C(C1=C[C@@H](c2ccc(C(F)(F)F)cc2)C[C@@H](OCc2ccc(CO)cc2)O1)N1CCN(Cc2ccc3c(c2)OCO3)CC1,-,0
COc1ccc(CCNC(C(=O)Nc2cc(C)cc(C)c2)c2ccccc2)cc1 (configuration not stated),0,-8.1
COc1ccc(OC)c(NC(=O)CN(Cc2ccc(F)cc2)C2CCCCC2)c1,0,-7.87
O=C(O)Cn1c(=O)c2c3c(sc2n(Cc2ccccc2)c1=O)CCCC3,-,0
CC(=O)c1cccc(NC(=O)c2ccc(N(Cc3ccccc3)S(C)(=O)=O)cc2)c1,0,0
COc1ccc2ccc3c(c2c1)N=CC1(O3)N(C)c2ccccc2C1(C)C (configuration not stated),0,-8.2
CCN(CC)CC(=O)N1c2ccccc2Sc2ccccc21,0,0
CCN1CCSc2ccc(C(=O)NCc3ccccc3Br)cc21,0,-6.1
CCOC(=O)c1ccc(N2CCOCC2)c(NC(=O)c2ccc3c(c2)OCO3)c1,-,0
O=[N+]([O-])c1cccc(/C=C/c2nc3ccc([N+](=O)[O-])cc3[nH]2)c1,0,-8.1
Cc1ccc2c(c1)C1CN(C)CCC1N2CC(=O)N(C)c1ccccc1 (configuration not stated),5.6,0
CN1CCN(c2ccc(Cl)cc2NC(=O)/C=C/c2cccc(F)c2)CC1,0,-6.54
C/C(=C\C(=O)c1ccc(Br)cc1)Nc1cccc(Cl)c1,0,-6.2
COc1cccc(/C=N/NC(=O)C(C)Cn2cnc3ccccc32)c1 (configuration not stated),0,0
S=c1nc(C2CCCCC2)[nH]c2ccccc12,-,0
Oc1c(Br)cc(Br)cc1/C=N/NC(=S)N[C@H]1CC2C=CC1C2 (some centres not stated),0,0
CSc1cccc(NC(=O)Nc2nc3c(C)cccc3s2)c1,-,0
CC1CCC(C(C)C)C(OC(=O)COC(=O)c2cccn2C)C1 (configuration not stated),-,0
Oc1ccc(/C=N/n2c(C3CCCCC3)n[nH]c2=S)c(O)c1,-,0
COc1cc(NC(=S)NC2CC(C)(C)NC(C)(C)C2)c(OC)cc1Cl,-,0
SMILES,KCNQ2 enhance,KCNQ2 inh
CCCCc1ccc(NS(=O)(=O)c2cccs2)cc1,0,-5.9
COC(=O)CNC(c1ccccc1)c1cc(C)ccc1NC(=O)CNC(=O)OCc1ccccc1 (configuration not stated),0,-5.8
Cc1ccccc1-n1nc2c(c1NC(=O)C(C)(C)C)CS(=O)(=O)C2,-,0
Cc1cccnc1Nc1nc(-c2ccc(O)cc2)cs1,-,0
OCC[C@@H]1C[C@@H](O)[C@H](O)[C@]2(Cc3ccccc3O2)O1,-,0
Cc1cccc(C)c1NC(=O)c1nc(S(=O)(=O)Cc2ccccc2)ncc1Cl,-,0
CCOC(=O)COc1c(OC)cc(Cl)cc1C1Nc2ccccc2C(=O)N1c1ccc(F)cc1 (configuration not stated),-,0
O=C(C1=C[C@@H](c2ccc(Br)cc2)C[C@@H](OCCCCO)O1)N1CCN(Cc2ccc3c(c2)OCO3)CC1,0,-6.2
Cc1c(NC(=S)NC(=O)c2ccc(Br)o2)c(=O)n(-c2ccccc2)n1C,-,0
O=C(O)CC1(O)C(=O)N(Cc2ccccc2)c2ccccc21 (configuration not stated),0,0
Cc1sc2ncn(-n3c(C)ccc3C)c(=O)c2c1C,0,-5.7
O=C(CCn1c(=S)oc2ccccc21)NC1CCCCCCC1,0,0
CCC(=O)N1CCN(c2ccccc2NC(=O)c2cccc(C)c2)CC1,-,0
CC(=O)Oc1c(/C=C(\C#N)C(N)=O)[nH]c2ccccc12,-,0
COc1ccsc1NC(=O)OCc1ccc(Cl)cc1,-,0
COc1cccc(CNc2cc(C)ccn2)c1O,0,0
COc1ccc(NC2CCCN(C(=O)c3ccc4[nH]c(C)c(C)c4c3)C2)cc1OC (configuration not stated),0,0
CCCCN1C(=O)/C(=C2\SC(N3CCCCC3)=NC2=O)c2ccccc21,0,0
CC(=O)N1CCN(C(=O)c2ccc(OC3CCN(CCc4ccccc4)CC3)cc2)CC1,0,0
COc1cccc(/C=N/n2c(=S)n(C)c3cc(C)c(C)cc32)c1OC,0,-6.13
Cc1cc(C)c2sc(N(CCN(C)C)C(=O)c3ccc4ccccc4c3)nc2c1,0,-5.9
N#C/C(=N\Nc1cccc(C(F)(F)F)c1)C(=O)c1ccsc1,0,0
CCOC(=O)C(=O)N(Nc1ccc(C)cc1)c1ccc(C)cc1,-,0
CN(C)C(CNS(=O)(=O)c1ccc2ccccc2c1)c1ccccc1 (configuration not stated),0,0
O=C(NNC(=S)NC1CCCCC1)c1cccs1,0,0
SMILES,KCNQ2 enhance,KCNQ2 inh
CC(C)Cc1nc(N2CCN(C(=O)c3ccccc3)CC2)c(C#N)c2c1CCC2,0,-6.6
COC(=O)CNC(c1ccccc1)c1cc(Br)ccc1NC(=O)OCc1ccccc1 (configuration not stated),0,-7.4
Cc1c(C(=O)O)oc2ccc(S(=O)(=O)N3CCCC3)cc12,-,0
C/C(=C\C(=O)c1ccc(Cl)cc1)Nc1ccc(Br)cc1,0,-6
N#CCCN1CCN(CCC#N)CC1,-,0
CC(=O)c1ccc(-n2nnnc2SCC(=O)NC2CCCCC2)cc1,0,0
CCOc1ccc(S(=O)(=O)N2CCCC(C(=O)NCc3ccccc3)C2)cc1 (configuration not stated),0,0
CC1CCC(C(C)C)C(OC(=O)C2=C3c4ccccc4S(=O)(=O)N3CC2)C1 (configuration not stated),0,-6.12
CC(C)CC(=O)/C=C/n1c(=S)oc2ccccc21,0,0
CCOc1cc(C(=O)N/N=C\c2cn(CC)nc2C)cc(OCC)c1OCC,0,0
CN1C(c2ccccc2)=NO[C@]1(C)c1ccccc1,0,0
COc1cccc(/C=N/NC(=O)c2ccc([N+](=O)[O-])cc2Cl)c1O,7.73,0
O=c1c2ccccc2nc(SCc2cc(F)cc3c2OCOC3)n1Cc1ccco1,0,-8
CN(C)S(=O)(=O)N1CCN(CC(O)COc2ccc(-c3ccccc3)cc2)CC1 (configuration not stated),0,0
COc1ccc(CNC(=O)COC(=O)c2ccco2)cc1,0,0
CCOc1cccc(CN2CCCC(N3CCc4cc(OC)c(OC)cc4C3)C2)c1O (configuration not stated),-,0
CCS(=O)(=O)N1CCC(C(=O)NCc2cccc(OC)c2)CC1,0,0
CCOc1ccc(S(=O)(=O)Nc2ccc(C(=O)N3CCCC3)cc2)cc1C(N)=O,0,0
CC(CCc1ccco1)N(C)S(=O)(=O)c1csc(C(N)=O)c1 (configuration not stated),0,0
COc1cccc(NC(=O)c2nc(SC)ncc2Cl)c1,0,0
CCOc1ccccc1CNCc1ccc(C(=O)O)cc1,-,0
COc1cccc(CC2(CO)CCN(S(=O)(=O)c3ccc(OC)cc3OC)CC2)c1,0,0

# Screens deposited in PubChem BioAssay by Johns Hopkins Ion Channel Center.
